In PubChem BioAssay (NCI) one finds growth data, which are given here for twelve compounds.

Several values for one entry are separate records, joined by “and”; a condition that tells them apart may be missing. Identical values can stand only once. Compounds without any hit were thinned out: in the full panel of roughly 83,000, 20% have a hit.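 96-well plates, one dose, 48 hours. Percent growth reported; active if below 10.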 A number with no mark means an inactive call. Activity calls are given as the source filed them.

In the assay the test system is T-47D breast. The assay is described as follows: NCI-60 one-dose screen, 48 h (100 = growth as untreated, 0 = no growth, -100 = all killed). Conditions: 10 µM unless noted.
As to `CN1CCN(Cc2ccc(NC(=O)c3cccc(C#Cc4c(N)ncc5ccc(F)cc45)c3)cc2C(F)(F)F)CC1`, the growth is 14.8%.

As to `O=S(=O)(Nc1cc(Sc2cccc3cccnc23)c(O)c2ccccc12)c1ccc(F)cc1`, the growth was -40.3% (active).

Regarding `CCOC(=O)c1cc2c(n1Cc1cc(OC)cc(OC)c1Br)-c1nc(NC(C)=O)sc1CCC2`, the growth is 38.5%.

`C#Cc1cc(C(=O)Nc2ccc(CN3CCN(C)CC3)c(C(F)(F)F)c2)ccc1C`: the growth was 79%.

Take `O=c1cc(N/N=C/c2ccc(F)cc2)c2cc(Cl)ccc2[nH]1`: the growth is 68.5%.

In the case of `COc1ccc(Nc2nn3c(SCC(=O)c4ccc(C)cc4)nnc3s2)cc1`, the growth is 73.2%.

As to `Nc1ccccc1SC(CC(=O)c1ccccc1)c1ccc([N+](=O)[O-])cc1` (configuration not stated), the growth was 93.5% and 78.4%.

Regarding `O=C1/C(=C/c2ccc(-c3cccc(C(F)(F)F)c3)o2)SC(=S)N1CCc1ccc(O)cc1`, the growth was 53.8%.

Take `COc1cc2c(cc1OCCCOC1=C=C=C(c3ccc4c(c3)c3cc(-c5ccc(OCCCOc6cc7c(cc6OC)C(=O)N6CCC[C@H]6C=N7)cc5)ccc3n4S(=O)(=O)c3ccc(C)cc3)C=C1)N=C[C@@H]1CCCN1C2=O`: the growth is 37.1%.

Turning to `CN1CCN(Cc2ccc(NC(=O)c3nc4ccc5[nH]ncc5c4c4c3CCCC4)cc2C(F)(F)F)CC1`, the growth is -69.3% (active).

Take `CCOC(=O)n1cc(-c2nonc2-c2cn(C)c3ccc(OC)cc23)c2cc(F)ccc21`: the growth is 73%.

In the case of `CCOc1ccccc1NC(=O)c1cc2ccccc2cc1O`, the growth was 51.7%.
